# Measurements published in PMC5540273 (PLoS ONE, 2017).
# Columns and labels:
# Settings in all cases: concentration: 1 μM, replicates: in singlicate; n = 1
# [1] = system: T1, DMPK2
# T1 construct: gene CDC42BPG
# [2] = system: DMPK
# [3] = system: T2, DRAK1
# T2 construct: gene STK17A
# [4] = system: T3, DRAK2
# T3 construct: gene STK17B
# [5] = system: DYRK1A
# [6] = system: DYRK1B
# [7] = system: DYRK2
# [8] = system: EGFR
# [9] = system: EIF2AK1
# [10] = system: EPHA1
# 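Further: KINOMEscan kinase panel screen.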
smiles,measurement,setting,value
Fc1ccc(-c2nn3cccc(F)c3c2-c2ccncc2)cc1 [GW475620],%Inh,[1],81%
same,%Inh,[2],28%
same,%Inh,[3],0%
same,%Inh,[4],17%
same,%Inh,[5],7%
same,%Inh,[6],0%
same,%Inh,[7],0%
same,%Inh,[8],52%
same,%Inh,[9],0%
same,%Inh,[10],22%
Cc1cccc2c(-c3ccncn3)c(-c3ccc(F)cc3)nn12 [GW515532],%Inh,[1],24%
same,%Inh,[2],0%
same,%Inh,[3],0%
same,%Inh,[4],0%
same,%Inh,[5],23%
same,%Inh,[6],0%
same,%Inh,[7],13%
same,%Inh,[8],47%
same,%Inh,[9],0%
same,%Inh,[10],16%
COc1ccc(CSc2nnc(-c3ccc4c(c3)CCO4)o2)cc1,%Inh,[1],0%
same,%Inh,[2],0%
same,%Inh,[3],0%
same,%Inh,[4],3%
same,%Inh,[5],0%
same,%Inh,[6],35%
same,%Inh,[7],0%
same,%Inh,[8],0%
same,%Inh,[9],0%
same,%Inh,[10],0%
Cn1cncc1-c1cc2c(Nc3ccc(OCc4ccccc4)cc3)ncnc2cn1 [GW281179],%Inh,[1],0%
same,%Inh,[2],0%
same,%Inh,[3],93%
same,%Inh,[4],5%
same,%Inh,[5],19%
same,%Inh,[6],21%
same,%Inh,[7],3%
same,%Inh,[8],100%
same,%Inh,[9],0%
same,%Inh,[10],14%
Cc1ccc(NC(=O)Nc2ccc(Cl)c(C(F)(F)F)c2)cc1-c1ccc(C(=O)Nc2ccncc2)cc1 [GSK1398470],%Inh,[1],12%
same,%Inh,[2],0%
same,%Inh,[3],0%
same,%Inh,[4],0%
same,%Inh,[5],12%
same,%Inh,[6],19%
same,%Inh,[7],29%
same,%Inh,[8],25%
same,%Inh,[9],78%
same,%Inh,[10],6%
